Drawing on PubChem BioAssay (Tox21), this text covers Potency for 14 compounds.

Molecules are shown by their SMILES. A number with no mark means an inactive call. Records with an inconclusive call do not appear. The source made the active and inactive calls. Unless noted, the call rests on the fitted dose curve; in most records, active means well fitted curve in the direction sought with a large enough effect in the repeat runs; inconclusive means weak or mixed curves; inactive means no such curve, though single readings can be large; an effect the other way counts as inactive or inconclusive.

Test [1] is described as follows: Caspase-3/7 induction in HepG2 cells by small molecules, qHTS assay (AID 1346978). Further: nearly all actives have a fitted effect of over 15% in size. Further: potency means the concentration at half of the fitted maximal effect. The method in brief:
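Wild-type HepG2 cells, 2,000/well, settled 5 hr at 37 C and 5% CO2, then compound-treated for 17 hr; caspase-3/7 activity read by luminescent Caspase-Glo 3/7 after 30 min at room temperature.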
(qHTS replaces the single test concentration by a dilution series.)

A short description of test [2]: Caspase-3/7 induction in CHO-K1 cells by small molecules, qHTS cell viability counter screen (AID 1346979). Further: nearly all actives have a fitted effect of over 35% in size. Further: potency means the concentration at half of the fitted maximal effect. The method in brief: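 Following a 5hr settling period, CHO-K1 cells at 1,500 per well received DMSO-dissolved compounds. Cell viability was quantified 16hr later by CellTiter-Fluor fluorescence, measured after 1hr with reagent at 37C.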
Test [3] is described as follows: Caspase-3/7 induction in CHO-K1 cells by small molecules, qHTS assay (AID 1346980). Further: nearly all actives have a fitted effect of over 15% in size. Further: potency means the concentration at half of the fitted maximal effect. The method in brief: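 Wild-type CHO-K1 cells exposed to compounds for 17hr at 37 C, 5% CO2. Caspase-3/7 activity then measured by Caspase-Glo 3/7 luminescence after 30min at room temperature.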
Test [4] is described as follows: Caspase-3/7 induction in HepG2 cells by small molecules, qHTS cell viability counter screen (AID 1346981). Further: nearly all actives have a fitted effect of over 30% in size. Further: potency means the concentration at half of the fitted maximal effect. Summed up:
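Treatment of HepG2 cells with DMSO-delivered compounds ran 16 hr at 37 C following a 5-hr pre-incubation of 2,000 cells/well. CellTiter-Fluor fluorescence, read after 1 hr, served as the viability measure in a qHTS format.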

The target of test [5] is Nuclear receptor subfamily 1 group I member 2 (Homo sapiens) (UniProt O75469). Nature of the test: Human pregnane X receptor (PXR) small molecule agonists, qHTS assay (AID 1346982). Further: nearly all actives have a fitted effect of over 35% in size. Further: potency means the concentration at half of the fitted maximal effect. Summed up: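 Stable HepG2 line reporting PXR-mediated CYP3A4 expression via luciferase. Treatment: 24 hr with compounds in DMSO at 37 C. Detection: ONE-Glo luminescence.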
Chain of Nuclear receptor subfamily 1 group I member 2 (Homo sapiens) (O75469 whole entry, looked up): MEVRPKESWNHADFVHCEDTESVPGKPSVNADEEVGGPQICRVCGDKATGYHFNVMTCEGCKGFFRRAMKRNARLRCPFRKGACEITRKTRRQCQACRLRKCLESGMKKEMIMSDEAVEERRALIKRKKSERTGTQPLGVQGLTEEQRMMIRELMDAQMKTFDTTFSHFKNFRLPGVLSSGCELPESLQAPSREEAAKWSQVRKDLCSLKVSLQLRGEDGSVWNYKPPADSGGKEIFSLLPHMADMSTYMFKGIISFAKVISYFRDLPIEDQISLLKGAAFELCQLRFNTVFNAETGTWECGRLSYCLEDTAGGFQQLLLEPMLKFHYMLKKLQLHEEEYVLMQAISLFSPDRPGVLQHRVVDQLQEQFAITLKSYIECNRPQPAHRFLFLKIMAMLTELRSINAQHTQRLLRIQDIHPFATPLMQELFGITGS
Test [6] deals with Acetylcholinesterase (Homo sapiens) (UniProt P22303). Put plainly: Acetylcholinesterase (AChE) small molecule antagonists: colormetric cell-based qHTS assay (AID 1347395; calls by dose curve; further: nearly all actives have a fitted effect of over 30% in size; further: potency means the concentration at half of the fitted maximal effect). Summed up:
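After overnight attachment at 37 C, SH-SY5Y cells get 30 min compound exposure; detection cocktail (acetylthiocholine, DTNB) then incubates 90 min at 37 C, and absorbance reflects AChE-generated thiocholine.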

Test [7] has the same target. Put plainly: Acetylcholinesterase (AChE) small molecule antagonists: fluorescence cell-based qHTS assay (AID 1347398; calls by dose curve; further: nearly all actives have a fitted effect of over 50% in size; further: potency means the concentration at half of the fitted maximal effect). The following applies: Potency: AChE activity. Summed up: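 SH-SY5Y, 2,000 cells/well, attached overnight; cmpd 30 min 37 C; acetylthiocholine/Thiolite Green cocktail 40 min RT; fluorescence Ex/Em 490/520 nm.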
The target is the same in test [8]. Put plainly: Acetylcholinesterase (AChE) small molecule antagonists: enzyme-based qHTS assay with human liver microsomes (AID 1347399; calls by dose curve; further: nearly all actives have a fitted effect of over 60% in size). The following applies: Potency: qHTS inhibition. The method in brief:
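Recombinant human AChE (50 mU/mL in the enzyme mix) and human liver microsomes (0.25 mg/mL final) were preincubated with compound and NADPH (0.25 mg/mL final) for 30 min at 37 C. Acetylthiocholine/DTNB was then added; thiocholine was read colorimetrically after 10 min at room temperature.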

The target of test [9] is Cytochrome P450 2C19 (Homo sapiens) (UniProt P33261). Nature of the test: Cytochrome P450 Family 2 Subfamily C Member 19 (CYP2C19) small molecule antagonists: luciferase reporter qHTS assay (AID 1671197). Further: nearly all actives have a fitted effect of over 65% in size. Further: potency means the concentration at half of the fitted maximal effect. Summed up:
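Compounds were tested on CYP2C19 activity via proluciferin conversion to luciferin. The 37C, 1 h reaction followed NADPH addition; detection reagent stopped it.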

Test [10] addresses Cytochrome P450 2C9 (Homo sapiens) (UniProt P11712). Put plainly: Cytochrome P450 Family 2 Subfamily C Member 9 (CYP2C9) small molecule antagonists: luciferase reporter qHTS assay (AID 1671198). Further: nearly all actives have a fitted effect of over 50% in size. Further: potency means the concentration at half of the fitted maximal effect. The method in brief: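 P450-Glo proluciferin substrate with CYP2C9 enzyme; 10 min RT preincubation, then NADPH regeneration 1 h at 37C; luciferin detection reagent 20 min RT, luminescence in relative luminescence units.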

Test [11] addresses Cytochrome P450 1A2 (Homo sapiens) (UniProt P05177). Put plainly: Cytochrome P450 Family 1 Subfamily A Member 2 (CYP1A2) small molecule antagonists: luciferase reporter qHTS assay (AID 1671199). Further: nearly all actives have a fitted effect of over 50% in size. Further: potency means the concentration at half of the fitted maximal effect. Summed up: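 Read-out is luminescence from luciferin detection reagent (20 min) proportional to CYP1A2 activity; compounds in DMSO preincubated 10 min with enzyme and proluciferin substrate, then NADPH regeneration solution, 1 h, room temperature.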
A general note: Reporter assays use an easily measured gene product as a stand-in for the process of interest.

Test [12] has as its target Cytochrome P450 3A4 (Homo sapiens) (UniProt P08684). Put plainly: Cytochrome P450 Family 3 Subfamily A Member 4 (CYP3A4) small molecule antagonists: luciferase reporter qHTS assay (AID 1671201). Further: nearly all actives have a fitted effect of over 50% in size. Further: potency means the concentration at half of the fitted maximal effect. Summed up: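 CYP3A4 activity was followed with a P450-Glo proluciferin substrate. Test compounds in DMSO were preincubated 10 min; NADPH regeneration then ran 1 h, and light output was read 20 min after detection reagent.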

In test [13] the target is Acetylcholinesterase (Homo sapiens) (UniProt P22303). Nature of the test: Acetylcholinesterase (AChE) small molecule antagonists: enzyme-based qHTS assay (AID 1347397; calls by dose curve; further: nearly all actives have a fitted effect of over 55% in size). The following applies: Potency: AChE enzyme activity inhibition. The method in brief:
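Colorimetric DTNB read-out of thiocholine released from acetylthiocholine by recombinant human AChE (50 mU/mL as dispensed). Compounds were preincubated 30 min at RT before substrate/DTNB addition, with a 10 min RT reaction.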

Test [14] has as its target Cytochrome P450 2D6 (Homo sapiens) (UniProt P10635). Put plainly: Cytochrome P450 Family 2 Subfamily D Member 6 (CYP2D6) small molecule antagonists: luciferase reporter qHTS assay (AID 1671196). Further: nearly all actives have a fitted effect of over 50% in size. Further: potency means the concentration at half of the fitted maximal effect. Summed up: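 Chemicals tested for interference with CYP2D6 activity; proluciferin substrate, NADPH regeneration, 1 h at room temperature, luminescent detection.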
For test [15], the target named is Voltage-gated inwardly rectifying potassium channel KCNH2 (Homo sapiens) (UniProt Q12809). Put plainly: Human Ether-a-go-go-Related Gene (hERG) channel small molecule antagonists: fluorescence cell-based qHTS assay (AID 1671200). Further: nearly all actives have a fitted effect of over 50% in size. Further: potency means the concentration at half of the fitted maximal effect. The method in brief: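 In this thallium-flux screen, overnight-cultured U2OS cells bearing the channel are dye-loaded in darkness for an hour, rested 10 min at room temperature, and then monitored kinetically at 480/540 nm for two minutes post-stimulus.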
Chain of Voltage-gated inwardly rectifying potassium channel KCNH2 (Homo sapiens) (Q12809 whole entry, looked up): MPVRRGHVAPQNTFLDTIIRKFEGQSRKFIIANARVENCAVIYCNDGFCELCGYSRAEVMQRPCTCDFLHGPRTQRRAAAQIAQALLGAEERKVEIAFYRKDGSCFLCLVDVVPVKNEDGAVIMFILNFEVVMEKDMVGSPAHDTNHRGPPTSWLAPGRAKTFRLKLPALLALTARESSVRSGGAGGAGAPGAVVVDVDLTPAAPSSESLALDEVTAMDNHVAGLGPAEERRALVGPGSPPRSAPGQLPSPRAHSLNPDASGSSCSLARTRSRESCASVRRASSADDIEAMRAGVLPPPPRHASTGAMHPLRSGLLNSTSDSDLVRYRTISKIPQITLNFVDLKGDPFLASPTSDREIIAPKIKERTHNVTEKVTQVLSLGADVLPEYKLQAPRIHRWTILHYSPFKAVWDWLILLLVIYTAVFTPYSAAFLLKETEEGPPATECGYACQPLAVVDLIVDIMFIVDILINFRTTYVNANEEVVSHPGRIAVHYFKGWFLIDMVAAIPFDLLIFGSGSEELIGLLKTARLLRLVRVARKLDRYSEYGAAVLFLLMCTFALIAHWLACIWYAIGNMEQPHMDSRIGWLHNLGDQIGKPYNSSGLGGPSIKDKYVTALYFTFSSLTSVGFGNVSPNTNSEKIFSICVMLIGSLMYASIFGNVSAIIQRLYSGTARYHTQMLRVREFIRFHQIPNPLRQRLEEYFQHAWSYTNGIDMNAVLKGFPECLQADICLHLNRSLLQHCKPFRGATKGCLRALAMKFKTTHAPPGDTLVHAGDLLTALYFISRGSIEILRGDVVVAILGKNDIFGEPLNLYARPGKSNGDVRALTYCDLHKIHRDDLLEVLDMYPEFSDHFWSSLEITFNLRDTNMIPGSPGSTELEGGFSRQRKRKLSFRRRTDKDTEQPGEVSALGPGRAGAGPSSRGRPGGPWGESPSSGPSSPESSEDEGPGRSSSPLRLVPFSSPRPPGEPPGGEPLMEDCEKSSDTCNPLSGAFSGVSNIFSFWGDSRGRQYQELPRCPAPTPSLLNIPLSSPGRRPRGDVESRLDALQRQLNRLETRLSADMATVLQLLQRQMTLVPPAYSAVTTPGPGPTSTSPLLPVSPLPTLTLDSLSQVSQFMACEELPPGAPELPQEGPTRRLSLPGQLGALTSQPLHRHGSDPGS

Chain of Cytochrome P450 2C19 (Homo sapiens) (P33261 whole entry, looked up): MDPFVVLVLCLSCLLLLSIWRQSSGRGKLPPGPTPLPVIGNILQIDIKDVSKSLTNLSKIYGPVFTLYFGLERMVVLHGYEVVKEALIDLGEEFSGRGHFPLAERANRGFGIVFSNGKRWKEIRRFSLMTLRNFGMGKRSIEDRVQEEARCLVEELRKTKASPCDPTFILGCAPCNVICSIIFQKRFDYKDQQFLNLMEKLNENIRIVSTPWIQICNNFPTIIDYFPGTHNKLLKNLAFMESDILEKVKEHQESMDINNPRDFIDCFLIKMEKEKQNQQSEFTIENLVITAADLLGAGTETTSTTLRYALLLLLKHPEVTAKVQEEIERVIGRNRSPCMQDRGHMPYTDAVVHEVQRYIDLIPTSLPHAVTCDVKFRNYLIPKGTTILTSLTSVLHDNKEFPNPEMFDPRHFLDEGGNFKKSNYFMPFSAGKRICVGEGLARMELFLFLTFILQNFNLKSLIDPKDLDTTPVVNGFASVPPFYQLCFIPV
Chain of Cytochrome P450 1A2 (Homo sapiens) (P05177 whole entry, looked up): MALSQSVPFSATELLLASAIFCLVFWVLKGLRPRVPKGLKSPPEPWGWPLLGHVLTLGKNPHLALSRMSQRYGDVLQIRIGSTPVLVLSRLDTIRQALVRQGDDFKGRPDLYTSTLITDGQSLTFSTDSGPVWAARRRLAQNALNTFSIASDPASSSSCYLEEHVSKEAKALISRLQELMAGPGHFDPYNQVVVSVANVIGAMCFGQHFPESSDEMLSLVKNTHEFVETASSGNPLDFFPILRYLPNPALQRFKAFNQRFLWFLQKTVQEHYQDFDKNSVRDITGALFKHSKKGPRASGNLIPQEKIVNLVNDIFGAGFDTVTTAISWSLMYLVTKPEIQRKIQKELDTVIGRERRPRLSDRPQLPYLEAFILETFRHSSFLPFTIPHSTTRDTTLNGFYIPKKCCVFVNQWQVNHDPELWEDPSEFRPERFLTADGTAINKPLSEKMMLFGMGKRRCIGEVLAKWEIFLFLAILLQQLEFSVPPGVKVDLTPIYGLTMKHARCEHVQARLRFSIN
Chain of Acetylcholinesterase (Homo sapiens) (P22303 whole entry, looked up): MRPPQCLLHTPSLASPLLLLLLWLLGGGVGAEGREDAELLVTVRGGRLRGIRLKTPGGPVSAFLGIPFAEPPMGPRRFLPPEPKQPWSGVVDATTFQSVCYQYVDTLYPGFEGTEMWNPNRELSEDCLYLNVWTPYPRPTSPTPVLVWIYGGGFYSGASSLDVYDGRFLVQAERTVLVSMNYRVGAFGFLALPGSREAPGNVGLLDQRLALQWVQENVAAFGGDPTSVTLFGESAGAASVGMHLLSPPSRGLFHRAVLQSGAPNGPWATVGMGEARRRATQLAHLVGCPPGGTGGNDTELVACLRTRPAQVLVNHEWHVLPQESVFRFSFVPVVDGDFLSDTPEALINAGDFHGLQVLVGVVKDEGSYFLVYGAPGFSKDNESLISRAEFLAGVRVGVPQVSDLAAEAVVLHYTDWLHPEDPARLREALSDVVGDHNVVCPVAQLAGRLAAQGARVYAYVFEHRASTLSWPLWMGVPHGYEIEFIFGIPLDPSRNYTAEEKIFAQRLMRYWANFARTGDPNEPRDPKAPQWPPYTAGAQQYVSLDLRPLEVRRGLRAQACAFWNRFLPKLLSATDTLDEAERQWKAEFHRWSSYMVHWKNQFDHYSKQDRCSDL
Chain of Cytochrome P450 3A4 (Homo sapiens) (P08684 whole entry, looked up): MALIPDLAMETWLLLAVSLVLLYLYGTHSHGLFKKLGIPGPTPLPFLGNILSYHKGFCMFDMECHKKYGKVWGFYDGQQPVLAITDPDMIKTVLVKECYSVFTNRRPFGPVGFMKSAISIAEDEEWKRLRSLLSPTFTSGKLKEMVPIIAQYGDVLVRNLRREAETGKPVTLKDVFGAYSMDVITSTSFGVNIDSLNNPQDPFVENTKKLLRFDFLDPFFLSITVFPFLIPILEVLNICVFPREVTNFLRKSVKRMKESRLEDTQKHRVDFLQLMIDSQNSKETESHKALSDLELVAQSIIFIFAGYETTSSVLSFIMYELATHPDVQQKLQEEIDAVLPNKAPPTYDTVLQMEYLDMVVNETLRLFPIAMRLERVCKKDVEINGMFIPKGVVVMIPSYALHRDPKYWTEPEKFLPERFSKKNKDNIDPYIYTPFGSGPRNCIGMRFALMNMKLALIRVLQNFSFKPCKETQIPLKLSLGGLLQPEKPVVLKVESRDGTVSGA
Chain of Cytochrome P450 2C9 (Homo sapiens) (P11712 whole entry, looked up): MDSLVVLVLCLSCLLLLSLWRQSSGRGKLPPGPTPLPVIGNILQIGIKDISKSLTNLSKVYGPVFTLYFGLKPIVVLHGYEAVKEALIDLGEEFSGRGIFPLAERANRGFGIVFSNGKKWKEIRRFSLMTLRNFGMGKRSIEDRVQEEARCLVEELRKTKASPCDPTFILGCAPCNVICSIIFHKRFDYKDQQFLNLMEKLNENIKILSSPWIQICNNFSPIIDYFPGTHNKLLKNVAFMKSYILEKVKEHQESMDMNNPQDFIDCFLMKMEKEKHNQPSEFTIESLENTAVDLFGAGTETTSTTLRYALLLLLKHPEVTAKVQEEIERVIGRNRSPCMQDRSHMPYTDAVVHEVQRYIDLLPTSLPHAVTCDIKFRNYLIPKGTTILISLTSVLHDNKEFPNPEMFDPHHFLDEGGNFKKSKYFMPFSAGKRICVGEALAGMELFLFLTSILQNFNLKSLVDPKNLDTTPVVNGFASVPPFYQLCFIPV
Chain of Cytochrome P450 2D6 (Homo sapiens) (P10635 whole entry, looked up): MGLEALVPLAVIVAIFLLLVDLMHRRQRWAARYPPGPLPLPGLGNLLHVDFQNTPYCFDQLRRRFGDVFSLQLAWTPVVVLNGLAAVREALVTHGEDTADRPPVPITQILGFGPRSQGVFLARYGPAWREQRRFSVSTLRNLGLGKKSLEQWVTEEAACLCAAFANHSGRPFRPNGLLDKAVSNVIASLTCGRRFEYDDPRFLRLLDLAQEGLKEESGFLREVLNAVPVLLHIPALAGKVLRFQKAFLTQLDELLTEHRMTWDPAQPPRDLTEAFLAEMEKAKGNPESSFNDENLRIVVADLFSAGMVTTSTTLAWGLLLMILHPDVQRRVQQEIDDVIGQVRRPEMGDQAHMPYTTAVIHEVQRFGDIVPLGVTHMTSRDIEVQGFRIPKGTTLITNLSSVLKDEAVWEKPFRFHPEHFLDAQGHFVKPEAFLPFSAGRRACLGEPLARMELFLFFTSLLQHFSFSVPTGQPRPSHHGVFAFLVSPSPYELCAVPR

On to `CC(C)=CCN1CC[C@@]2(C)c3cc(O)ccc3C[C@@H]1[C@@H]2C`, for which the Potency entry in test [1], in test [2], in test [3], in test [4], in test [5] and in test [8] was “inactive” each time. Moreover, the Potency entry in [10], in test [11] and in test [12] was “inactive” throughout. The Potency is 31.2 µM (active) in test [6], 44.1 µM (active) in [7] and 78.5 µM (active) in test [9].

`C=CCBr`: the Potency result in test [1], in test [2], in test [3], in test [4], in test [5] and in test [13] was “inactive” each time. In addition, the Potency entry in test [7], in test [8], in test [10], in test [15] and in test [12] was “inactive” in each case. For the same compound, in test [14], the Potency is 33.6 µM (active).

Turning to `CCC1(CC)C(=O)N=C(O)NC1=O`, the Potency result in test [1], in [2], in test [3], in test [4], in [6] and in test [13] was “inactive” in each case. The Potency entry in test [7], in [8], in [14], in test [9], in test [10] and in test [11] was “inactive” in each case. Also, the Potency result in test [15] and in [12] was “inactive” each time.

As for `FC(F)C(F)(F)OCC(Cn1cncn1)c1ccc(Cl)cc1Cl` (stereo unspecified), the Potency result in [1], in [3], in [6], in test [13], in [7] and in test [8] was “inactive” each time. Moreover, the Potency result in test [15] was “inactive”. Moreover, the Potency was 48.3 µM (active) in [2]; 27.1 µM (active) in test [5]; 11.2 µM (active) in [14]; 0.0199 µM (active) in test [9]; 1.77 µM (active) in test [10]; 7.06 µM (active) in test [11]. For the same compound, in test [12], the Potency is 0.223 µM (active).

As to `CC(Cc1ccc(OCC(=O)O)cc1)NCC(O)c1csc(C(F)(F)F)n1` (stereo unspecified), the Potency result in [1], in test [2], in [3], in test [5], in [6] and in test [13] was “inactive” in each case. The Potency entry in [7], in [8], in test [9], in test [10], in test [15] and in test [12] was “inactive” each time. In test [11], the Potency was 35.6 µM (active).

Turning to `CCOP(=S)(NC(C)C)Oc1ccccc1C(=O)OC(C)C` (stereo unspecified), the Potency entry in test [1], in test [3], in [6], in test [13], in test [7] and in [8] was “inactive” each time. Besides, the Potency entry in [15] was “inactive”. The Potency was 61.1 µM (active) in test [2]; 3.06 µM (active) in test [5]; 0.2 µM (active) in test [9]; 1.42 µM (active) in [10]; 8.94 µM (active) in test [11].

For `CO/N=C(\C(=O)OC)c1ccccc1CO/N=C(\C)c1cccc(C(F)(F)F)c1`, the Potency entry in [1], in test [3], in test [6], in test [13], in test [7] and in [8] was “inactive” in each case. Further, the Potency in [2] is 0.137 µM (active); in test [5], 0.686 µM (active); in test [9] it was 3.56 µM (active); in test [10], 8.94 µM (active); in [11], 17.8 µM (active).

As to `CN=C=O`, the Potency result in test [1], in test [2], in test [3], in test [4], in test [5] and in test [6] was “inactive” in each case. The Potency entry in test [13], in test [7], in test [8], in test [9], in [10] and in [12] was “inactive” in each case. Further, the Potency was 57.2 µM (active) in test [14] and 36.1 µM (active) in test [11].

As to `C=Cc1cccc(CCl)c1`, the Potency result in [1], in [2], in [3], in test [5], in [6] and in [13] was “inactive” throughout. Further, the Potency entry in [7], in test [8], in test [14], in test [10], in test [15] and in [12] was “inactive” in each case.

For `COc1ccc2c(c1OC)C(=O)O[C@@H]2[C@H]1c2cc3c(cc2CCN1C)OCO3`, the Potency result in [1], in test [3], in [6], in test [13], in test [7] and in [8] was “inactive” in each case. In addition, the Potency was 21.5 µM (active) in test [2]; 17.1 µM (active) in test [4]; 30.3 µM (active) in test [5]; 35.2 µM (active) in test [14]; 3.95 µM (active) in test [9]; 5.58 µM (active) in test [10]. Further, the Potency was 31.4 µM (active) in [11] and 21.7 µM (active) in test [15].

Turning to `N#Cc1ccc(N(CC(N)=O)CC(F)(F)F)cc1C(F)(F)F`, the Potency result in test [1], in test [2], in test [3], in test [4], in test [5] and in [13] was “inactive” throughout. Further, the Potency result in [7], in [8] and in [15] was “inactive” in each case. Besides, the Potency in test [14] is 31.7 µM (active); in [9], 79.6 µM (active); in test [10] it was 35.6 µM (active); in test [11], 39.9 µM (active).

On to `c1csc(-c2ccc(-c3cccs3)s2)c1`, for which the Potency result in test [1], in test [2], in test [3], in test [4], in test [6] and in [13] was “inactive” throughout. The Potency result in test [7], in [8], in [15] and in test [12] was “inactive” each time. In addition, the Potency in test [5] was 19.3 µM (active); in [9], 17.8 µM (active); in [10], 10 µM (active); in test [11], 1.12 µM (active).

For `CCC[CH2][Sn]([CH2]CCC)([CH2]CCC)[CH2]CCC`, the Potency was 68.6 µM (active) in test [1]; 9.69 µM (active) in test [2]; 17.2 µM (active) in test [3]; 61.1 µM (active) in test [4]; 6.11 µM (active) in [5]; 20 µM (active) in test [14]. Further, the Potency in test [9] is 35.6 µM (active). The Potency entry in test [6], in test [13], in test [7], in test [8] and in test [12] was “inactive” in each case.

Regarding `O=C(CCCCl)c1ccc(F)cc1`, the Potency result in [1], in test [2], in test [3], in test [4], in [5] and in test [6] was “inactive” throughout. The Potency result in test [13], in test [7], in test [8], in test [14], in test [10] and in test [15] was “inactive” in each case. For the same compound, the Potency entry in test [12] is “inactive”. In test [11], the Potency was 11.5 µM (active).
